D1 antagonist: Antagonist of Human D 1 Dopamine Receptor: qHTS; AID 504652, 2011; D(1A) dopamine receptor (Homo sapiens), P21728; 360,000 compounds, 3.2% hits; activity change, negative = inhibition, % at 10 µM; HEK293 TREx D1 cells, calcium flux, dopamine EC80; hits give low values; in the data active = activity change below about -30%; also: % is scaled to controls: 0 for no effect and ±100 for the full control effect
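Compound effects on dopamine-evoked calcium signalling were measured in tetracycline-induced HEK293 Trex D1 cells. Dopamine at EC80 followed a 180 s compound pre-read, and fluorescence was tracked kinetically for 180 s more.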
D3 ag: qHTS of D3 Dopamine Receptor Agonist: qHTS; D3R DiscoveRx beta-arrestin cells, luminescence, 90 min; 410,000 compounds, 0.58% hits; max activation, %; AID 652048, 2013; D(3) dopamine receptor (Homo sapiens), P35462; in the data active = max activation above about 30%; also: 0% is about no effect
Target sequence (P35462 whole entry, looked up): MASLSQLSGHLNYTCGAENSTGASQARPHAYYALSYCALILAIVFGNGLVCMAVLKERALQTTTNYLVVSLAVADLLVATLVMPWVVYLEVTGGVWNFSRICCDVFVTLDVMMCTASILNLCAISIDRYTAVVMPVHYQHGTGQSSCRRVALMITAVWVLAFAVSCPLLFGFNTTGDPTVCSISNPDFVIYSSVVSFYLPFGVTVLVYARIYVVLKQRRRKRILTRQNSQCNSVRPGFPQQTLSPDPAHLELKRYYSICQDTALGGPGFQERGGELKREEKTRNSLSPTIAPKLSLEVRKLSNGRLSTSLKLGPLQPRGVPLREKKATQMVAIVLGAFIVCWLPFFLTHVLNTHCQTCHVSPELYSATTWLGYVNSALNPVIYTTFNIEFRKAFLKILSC
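Agonist-mode cell screen: cells plated at 1500/well and incubated overnight at 37 °C, then exposed to library compounds for 90 min at 37 °C. Detection reagent was added for 30–60 min at room temperature, and luminescence was read.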
D1 agonist: Allosteric Agonists of the Human D1 Dopamine Receptor: qHTS. D(1A) dopamine receptor (Homo sapiens), P21728. activation, % at 2 µM. HEK293 T-REx D1 cells, calcium flux, agonist mode. 360,000 compounds, 1% hits; in the data active = activation above about 30%; also: 0% is about no effect
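Tetracycline-induced HEK293 TREx D1 cells, force-coupled to calcium signalling, were dye-loaded with a no-wash calcium kit. Compound was pin-added after a 10 s baseline. Fluorescence was read kinetically at 1 cycle/s for 180 s, with calcium rises flagged as agonism.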
D1 PAM: Potentiators of Human D1 Dopamine Receptor: qHTS | HEK293 TREx D1 cells, calcium flux, dopamine EC20 potentiation | potentiation, % at 10 µM | 360,000 compounds, 0.036% hits | AID 504651, 2011; in the data active = potentiation above about 30%; also: 0% is about no effect
DRD3 antagonist: qHTS of D3 Dopamine Receptor Antagonist: qHTS; D(3) dopamine receptor (Homo sapiens), P35462; D3R cells, DiscoveRx beta-arrestin luminescence, antagonist mode; hits give low values; max response, negative = inhibition, %; 360,000 compounds, 2.5% hits; AID 652054, 2013; in the data active = max response below about -50%; inconclusive = no clear call, values can overlap the other calls; also: % is scaled to controls: 0 for no effect and ±100 for the full control effect
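Cells expressing the human receptor were seeded at 1500 cells/well, incubated overnight at 37 degrees C in 5% CO2, then exposed to library compounds with dopamine controls for 90 minutes at 37 degrees C before luminescent detection.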
Chronic BCR inh: qHTS Assay to Find Inhibitors of Chronic Active B-Cell Receptor Signaling; AID 493014, 2011; 340,000 compounds, 0.05% hits; Potency, µM (doses to about 46.1 µM), inactives show top-dose activity change, negative = inhibition, most hits filed as inhibitors; ABC-DLBCL IkBa-CBG/CBR reporter, luminescence ratio, 4 h; active = well fitted inhibition curve with a large enough effect in the signal ratio, with a control signal flat, not every such curve was filed as active; inconclusive = small, poorly fitted or top-dose-only effect, or effect the other way, or a change in a side signal; the % refers to the signal ratio;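 also: potency is read from the fitted curve at half-maximal effect; plate controls were basal doxycycline-induced cells for no effect and cells given 10 µM MG132 for full effect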
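Compounds up to 46 uM were incubated four hours with TMD8 cells whose green CBG68 luciferase is fused to IkappaBalpha; red CBR luminescence normalised the signal, and concentration-effect curves were fitted to fusion, red and ratio data.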
Active calls of the source: *; ? = inconclusive; . = not tested or not shown. A selection: hits, their analogues and other compounds. The true share with any hit is near 6%.

SMILES	D1 antagonist	D3 ag	D1 agonist	D1 PAM	DRD3 antagonist	Chronic BCR inh
CC(=O)c1ccc(OC2(C)CCN(Cc3ccc4ccccc4c3)C2)cc1 (stereo not given)	.	-25.9	.	.	-29.7	.
CNc1cccc(-c2cccc(C(=O)N3CCOCC3)c2)n1	.	-2.8	.	.	15.5	.
O=C(CSc1nnc(CNC(=O)c2cccs2)o1)Nc1ccc2c(c1)OCO2	-35.8*	-0.2	-1.9	-2.1	-2.4	-12.0%
COc1ccc(C2=NN(C(=O)COC(=O)c3ccc(S(C)(=O)=O)c([N+](=O)[O-])c3)C(c3ccco3)C2)cc1 (stereo not given)	.	-12.0	.	.	-56.3*	-1.4%
N[C@H](C(=O)O)c1ccc(O)cc1	.	-6.9	.	.	.	.
O=c1c(Cl)c2oc3ccccc3nc-2c2ccccc12	49.3	11.2	74.9*	-0.5	22.4	20.3%
O=C(NN1C(=O)/C(=C/c2cccc(O)c2)SC1=S)c1ccccc1O	-11.5	2.5	0.8	-3.4	3.9	0.4%
COc1ccc(-c2oc3ncnc(NCCCN4CCOCC4)c3c2-c2ccc(OC)cc2)cc1	3.9	-5.5	3.2	4.7	-94.2*	-3.0%
CC(=O)c1ccc(-n2c(-c3cc(-c4ccco4)[nH]n3)n[nH]c2=S)cc1	-2.3	-9.8	-0.5	-2.2	-84.0*	-0.9%
CCC(=O)OCc1c(C(F)(F)F)nn(C)c1Sc1ccc(F)cc1	-0.2	4.9	9.1	2.5	0.1	?
O=[N+]([O-])c1ccc(C(c2sc3nc(-c4ccco4)nn3c2O)N2CCC3(CC2)OCCO3)cc1 (stereo not given)	.	6.9	-3.2	0.8	.	-1.0%
CC(=O)c1ccc(S(=O)(=O)N2CCN(CCOc3ccc(Br)cc3)CC2)cc1	-11.6	49.5*	8.1	-2.6	-22.2	-2.1%
CCOc1ccc(N2C(=O)C3=C(C(c4ccc(Cl)cc4)=NCCN3)C2c2cccnc2)cc1 (stereo not given)	-46.8*	3.7	1.4	-4.5	-7.8	-3.5%
CCOC(=O)Cn1c(COc2ccccc2OC)[n+](C)c2ccccc21	.	-6.3	.	.	-7.4	.
CCOC(=O)C1CCN(C(=O)c2cnn(-c3ccc(F)cc3)c2-n2cccc2)CC1	-24.4	-1.3	6.1	-2.1	.	.
Cc1cc(C(=O)N2CCC(Cc3ccccc3)CC2)ccc1[N+](=O)[O-]	-31.7*	7.0	0.9	-1.9	-12.6	0.1%
COC(=O)c1ccc(N)c(N=CC2=C(O)CC(C)(C)CC2=O)c1	2.9	-8.5	10.5	-3.9	-50.8*	-15.1%
CC(C)(C)c1ccc(C(=O)NC(Cc2ccccc2)C(=O)O)cc1 (stereo not given)	-0.3	.	1.3	7.6	.	1.1%
CCCCNS(=O)(=O)c1ccc(C)c(-c2nnc3c4ccccc4c(C)nn23)c1	-4.9	1.9	1.2	2.2	.	.
CC(=O)N1CCN(C(=O)OC2CC3CC2[C@H]2CCCCN2C3=O)CC1 (stereo not given in full)	.	3.0	.	.	9.9	.
COc1ccc(C(=O)Nn2c(C)nnc2-n2nc(C)cc2C)cc1OC	-31.0*	-4.5	-2.2	3.0	14.3	-0.2%
Cn1nnc2cc(NC(=O)NCc3ccc4c(c3)OCO4)ccc21	1.5	-20.1	8.4	-0.1	-89.7*	5.1%
Cc1ccc(S(=O)(=O)N2CCCOC2CNC(=O)C(=O)NCCc2c[nH]c3ccccc23)cc1 (stereo not given)	-35.8*	3.7	1.3	-12.8	8.9	-2.8%
CC(C)(C)c1nnc2sc(SCC(=O)NCc3ccco3)nn2c1=O	-32.5*	0.1	5.0	.	9.8	4.2%
CCOC(=O)N1CCN(C(=O)C[C@@H]2C[C@@]3(C(=O)OCC)CCC=C3N(Cc3ccc(Cl)cc3Cl)C2=O)CC1	.	-5.6	.	.	-18.5	.
SMILES	D1 antagonist	D3 ag	D1 agonist	D1 PAM	DRD3 antagonist	Chronic BCR inh
O=C(c1ccncc1)c1ccc(NC(=O)c2cccs2)cc1	-34.5*	-1.4	12.3	-16.4	3.8	-11.3%
CC(=O)N1CCc2cc(S(=O)(=O)CCC(=O)N3CCN(c4ccccn4)CC3)ccc21	-5.6	-0.4	0.1	-7.8	3.2	-1.5%
CN1c2ccsc2C(O)=C(C(=S)Nc2ccc(F)c(Cl)c2)S1(=O)=O	-20.3	0.4	2.8	3.0	-93.4*	?
O=C(NC1CCN(C(=O)Nc2cccc(Cl)c2)CC1)C1CCCCC1	-7.5	-6.7	5.8	.	5.1	?
CCN1CCN(c2cc(SC(C)C)nc(-c3ccc(OC)cc3)n2)CC1	57.7	-23.2	16.5	0.9	-64.9*	?
CC1(C)N=C(SCc2ccc(F)cc2)c2ccccc2N1	2.1	-29.8	3.1	1.8	.	.
Cc1cccc(C)c1NC(=O)C1c2ccccc2OCC(=O)N1C1CC1 (stereo not given)	.	7.3	.	.	-12.6	.
OC(c1ccccc1)C(O)C(c1ccccc1)N1CCCCC1 (stereo not given)	.	7.9	.	.	9.3	.
CCCCNC(=O)CSc1nc2cc3c(cc2c(=O)n1CCCC(=O)NCc1ccc(OC)cc1)OCO3	-2.3	9.1	1.2	-2.6	.	-10.0%
Cc1c(C(=O)Nc2cccc(C(F)(F)F)c2)sc2nc3n(c(=O)c12)CCCC3	6.6	6.6	36.5*	-1.3	.	.
CCn1c(SC(C)C(=O)NCC2CCCO2)nc2scc(-c3ccccc3)c2c1=O (stereo not given)	-26.1	1.6	-0.1	-5.2	4.9	8.3%
Cc1ccc(Cl)c2sc(N3CCN(C(=O)C4CC4)CC3)nc12	.	-0.5	-2.2	4.2	.	16.4%
CCN1CCN(CCCNC(=O)c2csc3c2CCCCC3)CC1	5.4	-4.4	0.2	-4.0	-54.1*	-11.8%
CCOC(=O)C1CCN(c2ncnc3c2cnn3-c2ccc(OC)cc2)CC1	7.7	32.9*	1.7	-7.0	16.6	-2.0%
CC1=C(c2ccc(F)cc2)S(=O)(=O)N=C1N1CCC(C(=O)NCCc2ccco2)CC1	-17.9	8.4	1.5	-4.4	.	.
COc1cccc(N2CC(NC(=O)C(=O)c3c[nH]c4ccccc34)CC2=O)c1 (stereo not given)	-34.5*	0.2	2.5	-2.8	8.1	-25.5%
COc1ccccc1N1CCN(C(=O)c2cc(-c3ccc(C)cc3)on2)CC1	-44.6*	4.2	1.9	-4.3	23.0	5.6%
O=C(O)c1ccc(-n2c(-c3cc(-c4ccco4)[nH]n3)n[nH]c2=S)cc1	8.3	-11.0	0.4	1.0	-90.7*	-19.0%
COc1ccc(NC(=O)c2ccc(COc3ccccc3Br)o2)c(OC)c1	.	6.0	.	.	57.9	.
C=CCc1cc(Cl)ccc1OC(=O)Nc1cccc(Cl)c1	-55.2*	2.5	13.9	-3.0	0.5	?
